# Experimental data published in PubChem BioAssay (EPA / NIEHS).
# Some compounds were tested as several samples or in several runs, with calls that do not always agree. Active and inactive are the calls of the source. Rule for the calls: active = hit-call score of the fitted dose curve at least 0.9, where 1 is the maximum; inactive = score below 0.9.
# Key:
# [1] = target: Transcription factor E2F1 (Homo sapiens) (UniProt Q01094); test: ATG_E2F_CIS: Attagene CIS-FACTORIAL HepG2 Assay for human E2F Transcription Factor 1 (AID 2282935); conditions: HepG2 Attagene cis-reporter, E2F reporter RNA transcripts; actives raise or lower the signal
# Sequence of Transcription factor E2F1 (Homo sapiens) (Q01094 whole entry, looked up): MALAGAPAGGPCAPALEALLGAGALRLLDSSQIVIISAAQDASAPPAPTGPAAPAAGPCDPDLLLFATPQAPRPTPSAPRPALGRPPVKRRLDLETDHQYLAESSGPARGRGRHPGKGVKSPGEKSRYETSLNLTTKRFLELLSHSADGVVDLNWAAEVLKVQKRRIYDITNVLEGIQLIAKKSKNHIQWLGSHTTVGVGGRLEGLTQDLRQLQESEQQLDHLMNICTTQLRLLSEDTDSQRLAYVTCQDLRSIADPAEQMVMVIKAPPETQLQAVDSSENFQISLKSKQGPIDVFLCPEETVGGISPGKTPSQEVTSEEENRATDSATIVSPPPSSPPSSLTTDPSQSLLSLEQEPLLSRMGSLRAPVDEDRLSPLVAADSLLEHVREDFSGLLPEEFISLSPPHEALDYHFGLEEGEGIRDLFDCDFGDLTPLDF
# Procedure, shortened: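 Total RNA from 24 h-treated, reporter-transfected HepG2 cells undergoes DNase I treatment, oligo(dT) reverse transcription, PCR and 6-FAM primer extension before capillary electrophoresis.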
# [2] = ATG_E_Box_CIS: Attagene CIS-FACTORIAL HepG2 Assay for human Enhancer Box (E-box) (AID 2282936); conditions: HepG2 E-box cis-reporter transcription, actives raise or lower the signal
# Procedure, shortened: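 DMSO served as negative control and baseline for bidirectional fitting. Human hepatoma HepG2 cells, transiently transfected with cis-reporter constructs, were dosed 24 h; reporter mRNA read by RT-PCR and capillary electrophoresis.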
# [3] = ATG_M_61_CIS: Attagene CIS-FACTORIAL HepG2 Assay for M61 Transcription Factor (Internal Marker) (AID 2282937); conditions: HepG2 Attagene CIS-FACTORIAL M61 internal marker reporter; actives raise or lower the signal
# Procedure, shortened: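 Readout is reporter mRNA by RT-PCR, fluorescent primer extension and capillary electrophoresis, with gain or loss fitted relative to DMSO. Transfected HepG2 cells carrying endogenous-TF-driven cis reporters were exposed to chemicals for 24 hours.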
# [4] = ATG_EGR_CIS: Attagene CIS-FACTORIAL HepG2 Assay for human Early Growth Response 1 (EGR1) (AID 2282938); conditions: HepG2 Attagene CIS-FACTORIAL EGR reporter mRNA; actives raise or lower the signal
# Procedure, shortened: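 After 24 h compound exposure, RNA from reporter-transfected HepG2 cells was reverse-transcribed, PCR-amplified, fluorescently labelled and resolved by capillary electrophoresis. EGR1 reporter transcript changes, up or down, were fitted against DMSO, reflecting endogenous transcription-factor activity.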
# [5] = ATG_M_19_CIS: Attagene CIS-FACTORIAL HepG2 Assay for M19 Transcription Factor (Internal Marker) (AID 2282939); conditions: HepG2 Attagene CIS-FACTORIAL M19 internal marker reporter; actives raise or lower the signal
# Procedure, shortened: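 Chemical-treated HepG2 (24 h) with MRTU constructs; reporter transcripts detected by fluorescent RT-PCR fragment analysis on capillary electrophoresis. Internal background marker, DMSO as baseline.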
# [6] = ATG_ERE_CIS: Attagene CIS-FACTORIAL HepG2 Assay for Estrogen Response Element (ERE) (AID 2282940); conditions: HepG2 ERE cis-reporter, Attagene RNA transcript; actives raise or lower the signal
# Procedure, shortened: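 Human liver cells (HepG2) bearing transiently transfected, promoter-regulated reporter units were exposed 24 h. Reporter mRNA induction was detected by capillary electrophoresis of labelled RT-PCR products and fitted bidirectionally to DMSO.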
# [7] = ATG_Ets_CIS: Attagene CIS-FACTORIAL HepG2 Assay for human Erythroblast Transformation Specific (ETS) (AID 2282941); conditions: HepG2 ETS cis-reporter transcription, actives raise or lower the signal
# Procedure, shortened: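 Steps: transfect HepG2 with multiple reporter units; treat compound 24 h; isolate RNA, DNase-treat, reverse-transcribe; PCR-amplify, label with 6-FAM, digest with HpaI; separate by capillary electrophoresis. Activity fitted both directions versus DMSO.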
# [8] = target: Hepatocyte nuclear factor 3-beta (Homo sapiens) (UniProt Q9Y261); test: ATG_FoxA2_CIS: Attagene CIS-FACTORIAL HepG2 Assay for human Forkhead box A2 (FOXA2) (AID 2282942); conditions: HepG2 cis-reporter transcription factor activity, 24 h; actives raise or lower the signal
# Sequence of Hepatocyte nuclear factor 3-beta (Homo sapiens) (Q9Y261 whole entry, looked up): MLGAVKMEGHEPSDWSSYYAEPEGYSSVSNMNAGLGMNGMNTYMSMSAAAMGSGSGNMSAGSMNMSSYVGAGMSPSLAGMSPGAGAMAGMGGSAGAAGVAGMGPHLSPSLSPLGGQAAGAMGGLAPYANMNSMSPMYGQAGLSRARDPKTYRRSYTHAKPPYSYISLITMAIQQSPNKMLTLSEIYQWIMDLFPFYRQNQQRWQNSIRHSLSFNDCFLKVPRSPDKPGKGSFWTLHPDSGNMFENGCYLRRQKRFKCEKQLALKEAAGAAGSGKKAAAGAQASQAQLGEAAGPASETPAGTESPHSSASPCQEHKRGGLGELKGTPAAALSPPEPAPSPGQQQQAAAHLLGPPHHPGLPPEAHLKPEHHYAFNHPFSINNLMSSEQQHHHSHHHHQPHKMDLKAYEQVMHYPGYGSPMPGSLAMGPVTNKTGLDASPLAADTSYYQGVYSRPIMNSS
# Procedure, shortened: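 Endogenous transcription factor activity is captured via cis-element-driven reporter transcripts in transfected HepG2. Total RNA taken at 24 h post-dosing; labelled RT-PCR products resolved by capillary electrophoresis. Gain or loss fitted versus DMSO.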
# [9] = ATG_FoxO_CIS: Attagene CIS-FACTORIAL HepG2 Assay for human Forkhead box O (FoxO) (AID 2282943); conditions: HepG2 Attagene cis-reporter, FoxO element, mRNA; actives raise or lower the signal
# Procedure, shortened: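 Endogenous transcription factor activity read from multiplexed cis-promoter reporter transcripts in transiently transfected HepG2, 24 h after dosing. Reporter RNA measured via RT-PCR plus capillary electrophoresis of FAM-labeled products; gain or loss relative to DMSO.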
# [10] = ATG_GATA_CIS: Attagene CIS-FACTORIAL HepG2 Assay for human GATA Binding Protein (AID 2282944); conditions: HepG2 GATA cis-element reporter, Attagene multiplex mRNA; actives raise or lower the signal
# Procedure, shortened: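 Transfected cis-reporter HepG2 cells were treated with chemicals for 24 hours. Total RNA was then converted to cDNA, amplified with reporter-specific primers and analysed by fluorescent capillary electrophoresis, using DMSO-treated wells as baseline.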
# [11] = ATG_GLI_CIS: Attagene CIS-FACTORIAL HepG2 Assay for human Zinc Finger Protein GLI1 (AID 2282945); conditions: HepG2, Attagene cis-factorial reporter mRNA, GLI element; actives raise or lower the signal
# Procedure, shortened: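 Bidirectional curve fits relative to DMSO, using reporter mRNA levels from RT-PCR plus capillary electrophoresis. Cells were HepG2 transiently carrying cis-regulated reporter constructs, harvested 24 h after dosing.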
# [12] = target: Bile acid receptor (Homo sapiens) (UniProt Q96RI1); test: ATG_IR1_CIS: Attagene CIS-FACTORIAL HepG2 Assay for human Nuclear Receptor Subfamily 1 Group H Member 4 (NR1H4), IR1 submotif (AID 2282946); conditions: IR1 reporter transcription, actives raise or lower the signal
# Sequence of Bile acid receptor (Homo sapiens) (Q96RI1 whole entry, looked up, the tested form may be a part): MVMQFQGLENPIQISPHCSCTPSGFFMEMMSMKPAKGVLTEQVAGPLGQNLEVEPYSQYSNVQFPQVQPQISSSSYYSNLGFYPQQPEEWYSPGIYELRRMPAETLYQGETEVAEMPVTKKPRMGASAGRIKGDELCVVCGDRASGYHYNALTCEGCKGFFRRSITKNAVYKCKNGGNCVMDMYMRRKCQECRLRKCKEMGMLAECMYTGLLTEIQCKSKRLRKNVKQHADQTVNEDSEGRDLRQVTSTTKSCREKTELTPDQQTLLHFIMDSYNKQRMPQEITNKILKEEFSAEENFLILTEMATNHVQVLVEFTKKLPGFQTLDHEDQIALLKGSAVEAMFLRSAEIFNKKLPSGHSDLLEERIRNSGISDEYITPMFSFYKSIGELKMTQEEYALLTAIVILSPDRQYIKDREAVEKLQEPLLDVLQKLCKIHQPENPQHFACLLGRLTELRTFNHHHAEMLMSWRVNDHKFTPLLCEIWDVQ
# Procedure, shortened: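 Cells (human HepG2) carry transiently transfected cis-promoter reporter transcription units. Compounds are incubated 24 h, total RNA is reverse-transcribed and amplified, and labelled fragments are resolved by capillary electrophoresis. Curves use DMSO as baseline.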
# [13] = ATG_GRE_CIS: Attagene CIS-FACTORIAL HepG2 Assay for human Glucocorticoid Response Elements (GRE) (AID 2282947); conditions: HepG2 GRE cis-reporter, Attagene multiplex mRNA; actives raise or lower the signal
# Procedure, shortened: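 Assay uses human hepatoma HepG2 cells transfected with cis-promoter reporter units, exposed 24 h. mRNA from reporters detected by RT-PCR plus capillary electrophoresis; DMSO serves as negative control and baseline.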
# [14] = ATG_M_32_CIS: Attagene CIS-FACTORIAL HepG2 Assay for M32 Transcription Factor (Internal Marker) (AID 2282949); conditions: HepG2 Attagene cis-factorial M32 reporter, mRNA; actives raise or lower the signal;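 note: background control marker of the multiplexed CIS panel rather than a real target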
# Procedure, shortened: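 Following 24 h chemical exposure of HepG2 cells transiently expressing cis-promoter reporter constructs, reporter transcript levels were determined by RT-PCR with fluorescent labelling and capillary electrophoresis, then fitted bidirectionally against DMSO.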
# [15] = target: Hypoxia-inducible factor 1-alpha (Homo sapiens) (UniProt Q16665); test: ATG_HIF1a_CIS: Attagene CIS-FACTORIAL HepG2 Assay for human Hypoxia Inducible Factor 1 (HIF1A) (AID 2282951); conditions: HepG2 Attagene cis-factorial HIF1a reporter transcription; actives raise or lower the signal
# Sequence of Hypoxia-inducible factor 1-alpha (Homo sapiens) (Q16665 whole entry, looked up): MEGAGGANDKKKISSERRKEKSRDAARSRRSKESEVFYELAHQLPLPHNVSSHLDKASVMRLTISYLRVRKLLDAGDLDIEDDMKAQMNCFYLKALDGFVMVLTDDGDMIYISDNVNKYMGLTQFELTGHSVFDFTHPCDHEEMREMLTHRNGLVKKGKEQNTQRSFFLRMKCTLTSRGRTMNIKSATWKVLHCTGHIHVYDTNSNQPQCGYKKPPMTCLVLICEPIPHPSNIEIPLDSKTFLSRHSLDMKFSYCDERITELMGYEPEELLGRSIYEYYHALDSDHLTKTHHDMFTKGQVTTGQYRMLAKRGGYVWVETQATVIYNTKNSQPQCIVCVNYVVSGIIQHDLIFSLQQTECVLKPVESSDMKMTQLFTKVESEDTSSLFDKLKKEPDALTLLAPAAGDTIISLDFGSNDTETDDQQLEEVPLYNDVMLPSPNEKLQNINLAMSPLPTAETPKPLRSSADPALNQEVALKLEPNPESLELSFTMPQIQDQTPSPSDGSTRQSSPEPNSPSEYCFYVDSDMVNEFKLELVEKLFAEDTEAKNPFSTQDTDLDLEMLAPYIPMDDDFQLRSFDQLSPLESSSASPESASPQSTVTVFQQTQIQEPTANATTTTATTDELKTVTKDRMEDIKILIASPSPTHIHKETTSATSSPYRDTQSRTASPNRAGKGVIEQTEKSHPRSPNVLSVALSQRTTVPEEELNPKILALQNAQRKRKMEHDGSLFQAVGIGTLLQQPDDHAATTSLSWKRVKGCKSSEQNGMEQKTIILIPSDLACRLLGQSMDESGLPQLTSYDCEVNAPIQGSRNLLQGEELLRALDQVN
# Procedure, shortened: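 Activity is fitted in both directions relative to DMSO. Reporter transcripts are read by RT-PCR, fluorescent primer extension and capillary electrophoresis after 24 h chemical treatment. The cells are HepG2 carrying transiently transfected cis-element-driven reporter units responding to endogenous factors.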
# [16] = target: Hepatocyte nuclear factor 6 (Homo sapiens) (UniProt Q9UBC0); test: ATG_HNF6_CIS: Attagene CIS-FACTORIAL HepG2 Assay for human Hepatocyte Nuclear Factor 6 (HNF6) (AID 2282952); conditions: HepG2 Attagene cis-factorial HNF6 reporter transcription; actives raise or lower the signal
# Sequence of Hepatocyte nuclear factor 6 (Homo sapiens) (Q9UBC0 whole entry, looked up, the tested form may be a part): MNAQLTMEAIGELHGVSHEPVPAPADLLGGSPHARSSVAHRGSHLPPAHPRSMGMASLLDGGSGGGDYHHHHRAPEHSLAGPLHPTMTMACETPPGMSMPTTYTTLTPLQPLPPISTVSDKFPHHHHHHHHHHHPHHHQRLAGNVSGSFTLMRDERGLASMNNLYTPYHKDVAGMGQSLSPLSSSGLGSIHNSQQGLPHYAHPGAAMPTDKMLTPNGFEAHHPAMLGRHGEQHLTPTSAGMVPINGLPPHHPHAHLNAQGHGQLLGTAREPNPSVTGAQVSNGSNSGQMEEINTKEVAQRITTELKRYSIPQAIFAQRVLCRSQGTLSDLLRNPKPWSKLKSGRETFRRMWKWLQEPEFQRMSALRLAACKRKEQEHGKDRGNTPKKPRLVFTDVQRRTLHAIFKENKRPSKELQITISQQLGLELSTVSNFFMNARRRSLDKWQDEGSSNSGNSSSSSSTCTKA
# Procedure, shortened: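 Reporter mRNA induction or loss in HepG2 after 24 h exposure; transient cis-MRTU transfection; fragments quantified by capillary electrophoresis; bidirectional analysis, DMSO as negative control.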
# [17] = target: Heat shock factor protein 1 (Homo sapiens) (UniProt Q00613); test: ATG_HSE_CIS: Attagene CIS-FACTORIAL HepG2 Assay for human Heat Shock Transcription Factor 1 (HSE) (AID 2282953); conditions: HepG2 HSE cis-reporter, Attagene RNA transcription; actives raise or lower the signal
# Sequence of Heat shock factor protein 1 (Homo sapiens) (Q00613 whole entry, looked up): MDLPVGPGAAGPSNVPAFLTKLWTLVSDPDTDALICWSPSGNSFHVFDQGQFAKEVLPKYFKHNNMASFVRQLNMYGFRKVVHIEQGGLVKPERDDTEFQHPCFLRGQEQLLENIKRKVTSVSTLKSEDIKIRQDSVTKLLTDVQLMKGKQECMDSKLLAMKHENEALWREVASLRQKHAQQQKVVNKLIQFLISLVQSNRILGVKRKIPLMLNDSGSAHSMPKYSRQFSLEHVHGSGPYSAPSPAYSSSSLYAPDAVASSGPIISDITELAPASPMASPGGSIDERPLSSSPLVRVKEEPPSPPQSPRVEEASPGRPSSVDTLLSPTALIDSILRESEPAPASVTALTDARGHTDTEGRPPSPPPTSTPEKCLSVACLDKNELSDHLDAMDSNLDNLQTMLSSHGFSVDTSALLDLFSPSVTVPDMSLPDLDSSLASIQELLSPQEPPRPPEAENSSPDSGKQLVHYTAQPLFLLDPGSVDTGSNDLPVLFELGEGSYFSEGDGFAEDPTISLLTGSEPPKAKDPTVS
# Procedure, shortened: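 Liver-derived HepG2 cells carry transiently introduced multiple reporter units governed by cis promoters. Reporter RNA measured 24 h post-dose through reverse transcription, PCR amplification, fluorescent labelling and capillary electrophoresis, normalised to DMSO.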
# [18] = ATG_MRE_CIS: Attagene CIS-FACTORIAL HepG2 Assay for human Metal Responsive Element (MRE) (AID 2282954); conditions: HepG2 MRE cis-reporter transcription, Attagene multiplex; actives raise or lower the signal
# Procedure, shortened: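 After a 24 h chemical exposure, transiently transfected HepG2 cells yield RNA whose reporter sequences are amplified, FAM-labelled and sized by capillary electrophoresis. Curves are fitted bidirectionally relative to DMSO.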
# [19] = ATG_ISRE_CIS: Attagene CIS-FACTORIAL HepG2 Assay for human Interferon Regulatory Factor 1 (IRF1) binding to an Interferon-Stimulated Response Element (ISRE) (AID 2282948); conditions: HepG2 ISRE cis-reporter (Attagene), mRNA transcription readout; actives raise or lower the signal
# Procedure, shortened: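 Transfected HepG2 (multiple reporter transcription units, cis elements) dosed 24 h. RNA → oligo(dT) RT → PCR → 6-FAM primer extension → HpaI → CE. DMSO = negative control/baseline.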
# [20] = ATG_M_06_CIS: Attagene CIS-FACTORIAL HepG2 Assay for M06 Transcription Factor (Internal Marker) (AID 2282950); conditions: HepG2 Attagene CIS-FACTORIAL M06 internal marker reporter; actives raise or lower the signal
# Procedure, shortened: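 Cells (HepG2, transiently carrying cis-driven reporter units) receive chemical for 24 h before RNA isolation. Reporter cDNA is PCR-amplified, FAM-labelled by primer extension, HpaI-digested and sized on a capillary analyser.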
compound,measurement,setting,value
COC(=O)c1ccccc1CS(=O)(=O)NC(=O)Nc1nc(OC)cc(OC)n1,outcome,[1],inactive
same,AC50,[2],125 µM (active)
same,outcome,[2],inactive
same,outcome,[3],inactive
same,outcome,[4],inactive
same,outcome,[5],inactive
same,outcome,[6],inactive
same,outcome,[7],inactive
same,outcome,[8],inactive
same,outcome,[9],inactive
same,outcome,[10],inactive
same,outcome,[11],inactive
same,outcome,[12],inactive
same,outcome,[13],inactive
same,outcome,[14],inactive
same,outcome,[15],inactive
same,outcome,[16],inactive
same,outcome,[17],inactive
same,outcome,[18],inactive
O=C1c2ccccc2C(=O)N1SC(Cl)(Cl)Cl,outcome,[1],inactive
same,outcome,[2],inactive
same,outcome,[3],inactive
same,outcome,[4],inactive
same,outcome,[5],inactive
same,outcome,[6],inactive
same,outcome,[7],inactive
same,outcome,[8],inactive
same,outcome,[9],inactive
same,outcome,[10],inactive
same,outcome,[11],inactive
same,outcome,[12],inactive
same,outcome,[14],inactive
same,outcome,[15],inactive
same,outcome,[16],inactive
same,outcome,[17],inactive
same,outcome,[18],inactive
O=[N+]([O-])/N=C1\NCCN1Cc1ccc(Cl)nc1,outcome,[1],inactive
same,outcome,[2],inactive
same,outcome,[3],inactive
same,outcome,[4],inactive
same,outcome,[5],inactive
same,outcome,[6],inactive
same,outcome,[7],inactive
same,outcome,[8],inactive
same,outcome,[9],inactive
same,outcome,[10],inactive
same,outcome,[11],inactive
same,outcome,[12],inactive
same,outcome,[13],inactive
same,outcome,[14],inactive
same,outcome,[15],inactive
same,outcome,[16],inactive
same,outcome,[18],inactive
COC(=O)c1ccccc1S(=O)(=O)NC(=O)N(C)c1nc(C)nc(OC)n1,outcome,[1],inactive
same,outcome,[2],inactive
same,outcome,[3],inactive
same,outcome,[4],inactive
same,outcome,[5],inactive
same,outcome,[6],inactive
same,outcome,[7],inactive
same,outcome,[8],inactive
same,outcome,[9],inactive
same,outcome,[10],inactive
same,outcome,[11],inactive
same,outcome,[12],inactive
same,outcome,[13],inactive
same,outcome,[14],inactive
same,outcome,[15],inactive
same,outcome,[16],inactive
same,outcome,[17],inactive
same,outcome,[18],inactive
CCC(C)(C)C(=O)OC1=C(c2ccc(Cl)cc2Cl)C(=O)OC12CCCCC2,outcome,[1],inactive
same,outcome,[2],inactive
same,outcome,[3],inactive
same,outcome,[4],inactive
same,outcome,[5],inactive
same,outcome,[6],inactive
same,AC50,[7],1.69 µM (active)
same,outcome,[8],inactive
same,outcome,[9],inactive
same,outcome,[10],inactive
same,outcome,[11],inactive
same,outcome,[12],inactive
same,outcome,[13],inactive
same,outcome,[19],inactive
same,outcome,[14],inactive
same,outcome,[15],inactive
same,outcome,[16],inactive
same,outcome,[18],inactive
CC1(c2ccc(Oc3ccccc3)cc2)OC(=O)N(Nc2ccccc2)C1=O (configuration not stated),outcome,[1],inactive
same,outcome,[2],inactive
same,outcome,[3],inactive
same,outcome,[4],inactive
same,outcome,[5],inactive
same,outcome,[6],inactive
same,outcome,[7],inactive
same,outcome,[8],inactive
same,outcome,[9],inactive
same,outcome,[10],inactive
same,outcome,[11],inactive
same,outcome,[12],inactive
same,outcome,[13],inactive
same,outcome,[14],inactive
same,outcome,[20],inactive
same,outcome,[15],inactive
same,outcome,[16],inactive
same,outcome,[17],inactive
same,outcome,[18],inactive
CCC(C)(NC(=O)c1cc(Cl)c(C)c(Cl)c1)C(=O)CCl (configuration not stated),outcome,[1],inactive
same,outcome,[2],inactive
same,outcome,[3],inactive
same,outcome,[4],inactive
same,outcome,[5],inactive
same,outcome,[6],inactive
same,outcome,[7],inactive
same,outcome,[8],inactive
same,outcome,[9],inactive
same,outcome,[10],inactive
same,outcome,[11],inactive
same,outcome,[12],inactive
same,outcome,[13],inactive
same,outcome,[19],inactive
same,outcome,[14],inactive
same,outcome,[15],inactive
same,outcome,[16],inactive
same,outcome,[17],inactive
same,outcome,[18],inactive
